In ChEMBL document CHEMBL1961873, “Compounds: GSK PKIS; Assays: Nanosyn kinase panel” (2012):

Assays:
[1] = target: T1, Tyrosine-protein kinase receptor TYRO3 (Homo sapiens) (UniProt Q06418); settings: at 1 µM
T1 sequence (whole entry): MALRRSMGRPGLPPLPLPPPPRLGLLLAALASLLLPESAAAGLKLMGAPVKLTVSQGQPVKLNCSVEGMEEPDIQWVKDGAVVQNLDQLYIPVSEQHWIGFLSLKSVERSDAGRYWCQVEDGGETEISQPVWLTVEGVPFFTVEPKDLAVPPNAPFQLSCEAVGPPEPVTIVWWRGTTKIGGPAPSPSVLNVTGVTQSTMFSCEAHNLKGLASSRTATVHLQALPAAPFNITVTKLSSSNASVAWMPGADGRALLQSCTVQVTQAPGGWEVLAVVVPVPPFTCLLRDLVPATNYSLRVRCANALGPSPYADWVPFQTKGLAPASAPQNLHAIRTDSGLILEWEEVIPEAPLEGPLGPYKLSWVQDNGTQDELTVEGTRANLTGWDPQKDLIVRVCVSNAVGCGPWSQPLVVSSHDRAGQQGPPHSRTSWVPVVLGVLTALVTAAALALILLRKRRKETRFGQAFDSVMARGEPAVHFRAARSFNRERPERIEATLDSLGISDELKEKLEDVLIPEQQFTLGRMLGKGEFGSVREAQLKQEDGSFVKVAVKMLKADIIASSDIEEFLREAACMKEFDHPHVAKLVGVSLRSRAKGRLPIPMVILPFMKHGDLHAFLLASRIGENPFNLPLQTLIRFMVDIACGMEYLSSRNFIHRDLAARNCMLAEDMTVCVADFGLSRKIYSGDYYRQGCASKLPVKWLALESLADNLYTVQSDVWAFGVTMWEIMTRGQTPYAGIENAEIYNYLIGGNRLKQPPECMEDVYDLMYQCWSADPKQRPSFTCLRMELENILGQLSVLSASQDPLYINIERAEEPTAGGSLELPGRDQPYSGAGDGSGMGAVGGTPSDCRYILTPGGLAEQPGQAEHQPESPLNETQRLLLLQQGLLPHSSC

[2] = target: Tyrosine-protein kinase Yes (Homo sapiens) (UniProt P07947); settings: at 0.1 µM
[3] = target: Tyrosine-protein kinase Yes (Homo sapiens) (UniProt P07947); settings: at 1 µM
[4] = target: T2, Tyrosine-protein kinase ZAP-70 (Homo sapiens) (UniProt P43403); settings: at 0.1 µM
T2 sequence (whole entry): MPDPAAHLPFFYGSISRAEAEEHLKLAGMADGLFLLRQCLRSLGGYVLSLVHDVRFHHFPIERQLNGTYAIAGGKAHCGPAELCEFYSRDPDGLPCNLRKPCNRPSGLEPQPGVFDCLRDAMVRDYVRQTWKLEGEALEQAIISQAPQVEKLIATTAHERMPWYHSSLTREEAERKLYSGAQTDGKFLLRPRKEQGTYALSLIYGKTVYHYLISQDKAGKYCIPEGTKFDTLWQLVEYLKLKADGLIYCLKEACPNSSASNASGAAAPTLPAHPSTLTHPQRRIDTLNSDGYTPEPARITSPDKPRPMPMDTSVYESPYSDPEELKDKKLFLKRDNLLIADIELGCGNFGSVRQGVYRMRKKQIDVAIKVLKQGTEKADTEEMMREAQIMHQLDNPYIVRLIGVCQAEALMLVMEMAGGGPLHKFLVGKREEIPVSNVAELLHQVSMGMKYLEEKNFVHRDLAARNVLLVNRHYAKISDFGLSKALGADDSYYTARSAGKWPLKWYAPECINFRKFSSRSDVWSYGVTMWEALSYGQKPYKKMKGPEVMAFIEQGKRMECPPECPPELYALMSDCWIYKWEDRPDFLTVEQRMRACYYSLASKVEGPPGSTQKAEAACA

[5] = target: T2, Tyrosine-protein kinase ZAP-70 (Homo sapiens); settings: at 1 µM
[6] = target: Serine/threonine-protein kinase B-raf (Homo sapiens) (UniProt P15056); settings: at 0.1 µM
[7] = target: Serine/threonine-protein kinase B-raf (Homo sapiens) (UniProt P15056); settings: at 1 µM
[8] = tested on: Serine/threonine-protein kinase B-raf (Homo sapiens), P15056 [V600E]; settings: at 0.1 µM
[9] = tested on: Serine/threonine-protein kinase B-raf (Homo sapiens), P15056 [V600E]; settings: at 1 µM
[10] = target: RAF proto-oncogene serine/threonine-protein kinase (Homo sapiens) (UniProt P04049); settings: at 0.1 µM
[11] = target: RAF proto-oncogene serine/threonine-protein kinase (Homo sapiens) (UniProt P04049); settings: at 1 µM
[12] = target: T3, Interleukin-1 receptor-associated kinase 4 (Homo sapiens) (UniProt Q9NWZ3); settings: at 0.1 µM
T3 sequence (whole entry): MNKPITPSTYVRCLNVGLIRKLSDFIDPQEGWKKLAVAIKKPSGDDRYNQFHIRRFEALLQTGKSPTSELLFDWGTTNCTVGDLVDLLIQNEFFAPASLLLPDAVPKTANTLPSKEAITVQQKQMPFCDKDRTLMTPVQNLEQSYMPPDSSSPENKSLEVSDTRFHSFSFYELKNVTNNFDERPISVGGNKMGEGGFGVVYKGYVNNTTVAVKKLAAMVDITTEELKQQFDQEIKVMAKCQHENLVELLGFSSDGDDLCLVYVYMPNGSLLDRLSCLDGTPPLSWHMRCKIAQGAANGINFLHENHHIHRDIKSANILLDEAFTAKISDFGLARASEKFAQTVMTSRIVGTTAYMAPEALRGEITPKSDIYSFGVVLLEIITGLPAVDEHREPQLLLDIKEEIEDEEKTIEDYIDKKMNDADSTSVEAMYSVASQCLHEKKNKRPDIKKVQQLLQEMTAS

[13] = target: T3, Interleukin-1 receptor-associated kinase 4 (Homo sapiens); settings: at 1 µM
[14] = target: Leucine-rich repeat serine/threonine-protein kinase 2 (Homo sapiens) (UniProt Q5S007); settings: at 0.1 µM
[15] = target: Leucine-rich repeat serine/threonine-protein kinase 2 (Homo sapiens) (UniProt Q5S007); settings: at 1 µM
[16] = tested on: Leucine-rich repeat serine/threonine-protein kinase 2 (Homo sapiens), Q5S007 [G2019S]; settings: at 0.1 µM
[17] = tested on: Leucine-rich repeat serine/threonine-protein kinase 2 (Homo sapiens), Q5S007 [G2019S]; settings: at 1 µM

Sequence of Tyrosine-protein kinase Yes (Homo sapiens) (P07947 2-543 limits assumed): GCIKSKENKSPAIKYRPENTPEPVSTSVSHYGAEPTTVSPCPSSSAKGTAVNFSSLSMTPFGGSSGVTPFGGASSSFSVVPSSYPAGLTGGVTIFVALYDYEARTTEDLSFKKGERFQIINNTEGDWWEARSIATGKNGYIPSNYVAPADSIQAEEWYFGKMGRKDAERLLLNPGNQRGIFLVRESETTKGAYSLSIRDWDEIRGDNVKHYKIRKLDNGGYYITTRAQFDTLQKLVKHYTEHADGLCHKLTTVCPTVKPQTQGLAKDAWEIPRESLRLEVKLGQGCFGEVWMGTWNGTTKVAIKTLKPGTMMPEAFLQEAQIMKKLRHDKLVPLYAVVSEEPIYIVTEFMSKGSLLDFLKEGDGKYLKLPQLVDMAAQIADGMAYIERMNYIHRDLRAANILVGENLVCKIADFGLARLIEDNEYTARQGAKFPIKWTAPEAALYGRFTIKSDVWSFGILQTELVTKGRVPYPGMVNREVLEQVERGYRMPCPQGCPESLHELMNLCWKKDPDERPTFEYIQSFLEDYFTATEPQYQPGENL
Sequence of Leucine-rich repeat serine/threonine-protein kinase 2 (Homo sapiens), Q5S007 [G2019S] (Q5S007 whole entry G2019S): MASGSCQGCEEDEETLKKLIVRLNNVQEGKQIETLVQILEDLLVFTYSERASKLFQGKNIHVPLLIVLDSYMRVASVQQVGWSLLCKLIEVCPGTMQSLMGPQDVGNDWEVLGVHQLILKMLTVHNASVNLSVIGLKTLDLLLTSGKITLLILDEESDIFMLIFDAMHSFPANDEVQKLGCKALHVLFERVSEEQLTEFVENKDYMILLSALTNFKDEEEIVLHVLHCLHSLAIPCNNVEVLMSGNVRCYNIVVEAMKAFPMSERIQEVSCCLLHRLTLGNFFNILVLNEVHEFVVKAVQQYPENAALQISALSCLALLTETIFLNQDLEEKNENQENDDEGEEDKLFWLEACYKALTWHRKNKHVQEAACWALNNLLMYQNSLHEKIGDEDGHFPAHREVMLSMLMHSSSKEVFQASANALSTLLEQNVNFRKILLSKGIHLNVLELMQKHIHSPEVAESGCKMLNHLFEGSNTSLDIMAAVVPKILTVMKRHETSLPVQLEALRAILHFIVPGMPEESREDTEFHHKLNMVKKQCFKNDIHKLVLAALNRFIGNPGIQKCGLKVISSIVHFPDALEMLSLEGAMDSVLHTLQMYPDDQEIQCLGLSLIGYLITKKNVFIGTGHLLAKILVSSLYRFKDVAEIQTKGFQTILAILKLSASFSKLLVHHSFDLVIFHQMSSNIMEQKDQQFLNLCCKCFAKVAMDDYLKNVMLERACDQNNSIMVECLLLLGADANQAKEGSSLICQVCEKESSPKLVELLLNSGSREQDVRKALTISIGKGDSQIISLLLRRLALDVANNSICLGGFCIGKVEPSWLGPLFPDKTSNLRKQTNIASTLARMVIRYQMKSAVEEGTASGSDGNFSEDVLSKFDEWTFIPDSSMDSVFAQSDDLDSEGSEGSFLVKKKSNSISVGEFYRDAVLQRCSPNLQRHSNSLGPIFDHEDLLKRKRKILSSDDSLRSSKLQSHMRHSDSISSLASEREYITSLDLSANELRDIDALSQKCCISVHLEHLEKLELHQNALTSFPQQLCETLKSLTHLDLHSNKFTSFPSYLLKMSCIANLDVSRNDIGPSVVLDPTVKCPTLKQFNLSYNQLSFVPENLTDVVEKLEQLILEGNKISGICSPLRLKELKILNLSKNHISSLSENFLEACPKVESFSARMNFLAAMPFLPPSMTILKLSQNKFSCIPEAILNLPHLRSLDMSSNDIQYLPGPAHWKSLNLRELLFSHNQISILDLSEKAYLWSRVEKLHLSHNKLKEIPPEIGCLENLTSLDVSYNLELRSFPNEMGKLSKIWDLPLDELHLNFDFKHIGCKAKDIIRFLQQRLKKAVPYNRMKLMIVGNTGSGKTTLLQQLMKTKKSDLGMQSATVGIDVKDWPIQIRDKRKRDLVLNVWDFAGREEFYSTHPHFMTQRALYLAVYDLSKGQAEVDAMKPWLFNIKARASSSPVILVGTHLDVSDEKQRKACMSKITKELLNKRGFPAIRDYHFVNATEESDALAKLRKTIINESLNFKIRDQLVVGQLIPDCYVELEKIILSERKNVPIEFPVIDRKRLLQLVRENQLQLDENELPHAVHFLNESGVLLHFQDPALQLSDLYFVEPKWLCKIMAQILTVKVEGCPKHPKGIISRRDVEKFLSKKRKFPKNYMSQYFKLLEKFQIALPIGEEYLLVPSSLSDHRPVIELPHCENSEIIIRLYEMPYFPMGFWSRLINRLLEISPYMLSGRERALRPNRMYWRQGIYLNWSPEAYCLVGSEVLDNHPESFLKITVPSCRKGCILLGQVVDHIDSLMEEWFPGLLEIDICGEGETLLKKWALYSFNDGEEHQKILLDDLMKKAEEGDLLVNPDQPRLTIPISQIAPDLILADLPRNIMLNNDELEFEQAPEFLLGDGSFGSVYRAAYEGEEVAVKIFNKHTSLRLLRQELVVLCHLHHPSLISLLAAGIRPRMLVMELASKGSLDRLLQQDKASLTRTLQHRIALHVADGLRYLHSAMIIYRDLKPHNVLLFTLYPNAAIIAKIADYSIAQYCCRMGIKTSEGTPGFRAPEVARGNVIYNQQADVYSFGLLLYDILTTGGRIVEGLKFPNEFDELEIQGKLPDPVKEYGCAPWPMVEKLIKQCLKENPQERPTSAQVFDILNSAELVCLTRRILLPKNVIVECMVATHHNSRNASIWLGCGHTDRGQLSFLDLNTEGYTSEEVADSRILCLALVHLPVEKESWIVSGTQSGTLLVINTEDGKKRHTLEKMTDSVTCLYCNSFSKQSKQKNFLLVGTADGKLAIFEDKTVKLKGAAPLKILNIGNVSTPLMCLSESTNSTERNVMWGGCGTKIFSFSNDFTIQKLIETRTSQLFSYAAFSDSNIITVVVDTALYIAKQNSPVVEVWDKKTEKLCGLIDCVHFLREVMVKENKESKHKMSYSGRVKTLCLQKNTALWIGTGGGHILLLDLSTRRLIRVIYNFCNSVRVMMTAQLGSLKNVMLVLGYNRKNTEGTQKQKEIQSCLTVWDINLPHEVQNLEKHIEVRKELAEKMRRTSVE
Sequence of RAF proto-oncogene serine/threonine-protein kinase (Homo sapiens) (P04049 whole entry): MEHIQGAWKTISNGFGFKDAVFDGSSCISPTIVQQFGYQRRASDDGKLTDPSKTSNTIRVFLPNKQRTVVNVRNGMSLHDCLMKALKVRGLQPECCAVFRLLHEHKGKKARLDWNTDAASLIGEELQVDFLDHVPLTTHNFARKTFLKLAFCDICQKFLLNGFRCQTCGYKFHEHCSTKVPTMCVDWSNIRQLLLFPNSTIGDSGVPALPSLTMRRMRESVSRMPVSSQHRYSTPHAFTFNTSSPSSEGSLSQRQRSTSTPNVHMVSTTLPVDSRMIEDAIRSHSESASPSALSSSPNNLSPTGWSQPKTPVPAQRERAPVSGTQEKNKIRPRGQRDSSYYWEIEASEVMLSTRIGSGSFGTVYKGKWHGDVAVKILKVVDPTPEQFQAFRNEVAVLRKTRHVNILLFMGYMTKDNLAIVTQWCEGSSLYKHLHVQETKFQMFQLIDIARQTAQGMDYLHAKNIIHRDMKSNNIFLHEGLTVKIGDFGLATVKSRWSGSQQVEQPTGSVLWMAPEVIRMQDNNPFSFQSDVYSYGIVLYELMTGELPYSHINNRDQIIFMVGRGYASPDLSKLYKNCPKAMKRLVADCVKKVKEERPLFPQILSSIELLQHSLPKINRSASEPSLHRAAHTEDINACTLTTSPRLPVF
Sequence of Serine/threonine-protein kinase B-raf (Homo sapiens), P15056 [V600E] (P15056 whole entry V600E): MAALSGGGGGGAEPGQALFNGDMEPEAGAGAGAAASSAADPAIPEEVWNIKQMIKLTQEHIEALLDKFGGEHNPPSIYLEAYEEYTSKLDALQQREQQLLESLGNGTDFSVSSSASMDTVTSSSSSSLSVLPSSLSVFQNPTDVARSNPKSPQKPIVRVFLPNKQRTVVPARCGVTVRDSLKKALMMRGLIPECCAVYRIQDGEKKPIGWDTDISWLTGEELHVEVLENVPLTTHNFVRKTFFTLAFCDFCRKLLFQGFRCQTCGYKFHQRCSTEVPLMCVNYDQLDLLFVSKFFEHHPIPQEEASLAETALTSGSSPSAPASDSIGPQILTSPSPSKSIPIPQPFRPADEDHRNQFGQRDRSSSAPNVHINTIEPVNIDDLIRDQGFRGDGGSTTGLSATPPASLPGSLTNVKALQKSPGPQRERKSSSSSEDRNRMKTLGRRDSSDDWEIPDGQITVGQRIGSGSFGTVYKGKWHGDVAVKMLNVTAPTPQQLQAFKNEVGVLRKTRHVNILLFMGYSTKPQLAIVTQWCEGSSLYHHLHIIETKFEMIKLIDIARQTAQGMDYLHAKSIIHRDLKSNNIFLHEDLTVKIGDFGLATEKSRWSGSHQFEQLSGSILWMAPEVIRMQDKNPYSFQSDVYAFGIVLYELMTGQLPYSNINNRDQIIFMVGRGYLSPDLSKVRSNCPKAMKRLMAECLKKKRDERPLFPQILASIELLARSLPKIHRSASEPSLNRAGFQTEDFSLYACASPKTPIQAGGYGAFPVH
Sequence of Leucine-rich repeat serine/threonine-protein kinase 2 (Homo sapiens) (Q5S007 whole entry): as the sequence (Q5S007 whole entry G2019S) above, with S2019G counted along it
Sequence of Serine/threonine-protein kinase B-raf (Homo sapiens) (P15056 whole entry): as the sequence (P15056 whole entry V600E) above, with E600V counted along it

Row | Compound | inhibition [1] | inhibition [2] | inhibition [3] | inhibition [4] | inhibition [5] | inhibition [6] | inhibition [7] | inhibition [8] | inhibition [9] | inhibition [10] | inhibition [11] | inhibition [12] | inhibition [13] | inhibition [14] | inhibition [15] | inhibition [16] | inhibition [17]
1 | c1ccc(Nc2ncc(-c3ccccc3)o2)cc1 | 6.84% | 2.4% | 6.64% | -1.32% | 1.41% | 5.93% | 7.7% | 5.02% | 4.39% | 2.39% | 0.56% | 2.02% | 2.65% | 1.16% | 4.27% | 3.18% | 8.98%
2 | Cc1ccc2c(-c3ccnc(Nc4ccc5c(c4)OCCO5)n3)c(-c3ccc(C(F)(F)F)cc3)nn2n1 | 2.41% | 6.79% | 46.8% | -2.2% | 1.38% | 0.83% | 1.14% | 0.62% | 1.44% | 4.51% | 1.48% | -0.63% | -0.5% | 2.01% | 2.22% | 2.87% | 3.58%
3 | NS(=O)(=O)c1ccc(N/N=C2\C(=O)Nc3ccc(Cl)cc32)cc1 | 5.46% | 1.72% | 3.69% | 1.01% | 3.02% | 4.45% | 4.35% | 5.27% | 4.36% | -0.52% | -2.46% | 1.38% | 1.48% | 3.85% | 14.7% | 10.2% | 49.5%
4 | CN(c1ccc(NC(=O)Nc2ccc(OC(F)(F)F)cc2)cc1)c1ccnc(Nc2cccc(S(N)(=O)=O)c2)n1 | 27.2% | 15.5% | 65.2% | -0.16% | 3.87% | 5.02% | 22.7% | 4.82% | 18% | -2.25% | -4.06% | 1.26% | 2.86% | 4.25% | 27.6% | 3.86% | 17.2%
5 | Cc1ccc(Nc2ccnc(Nc3cccc(C(N)=O)c3)n2)cc1O | 55% | 33.5% | 78.5% | -1.9% | 6.83% | 6.53% | 10.4% | 5.95% | 8.26% | 6.98% | 4.38% | -2.94% | 6.55% | 0.74% | 9.44% | 2.08% | 26.1%
6 | ON=C1CCc2cc(-c3nc(C4CCNCC4)[nH]c3-c3ccncc3)ccc21 | 1.37% | -1.71% | 0.86% | 1.57% | 1.96% |  |  |  |  | -7.53% | 10.2% | 4% | -0.27% | 1.51% | 2.68% | 0.74% | 4.07%
7 | CN(C)C(=O)O[C@@H]1CN[C@@H](C#Cc2cc3ncnc(Nc4ccc(OCc5cccc(F)c5)c(Cl)c4)c3s2)C1 | -0.16% | 3.49% | 5.24% | 0.96% | 2.42% | 0.07% | 3.2% | 0.85% | 3.23% | -2.83% |  | 2.83% | 0.5% | 0.07% | 0.34% | 1.22% | 4.14%
8 | COC(=O)c1cncc(/C=C/c2c(C)cc(O)cc2C)c1 | 7.16% | 4.43% | 18.8% | 2.93% | -0.01% | 6.07% | 9.71% | 5.41% | 8.24% | 1.93% | -7.11% | -4.61% | 1.8% | 1.53% | 6.87% | 2.83% | 9.71%
9 | c1ccc(Cc2nc3ccc(Nc4ncnc5ccccc45)cc3[nH]2)cc1 | 3.79% | 1.02% | 9.72% | 1.42% | -1.31% | 4.95% | 6.09% | 4.48% | 5.36% | 3.87% | 8.44% | -1.86% | 1.52% | 0.2% | 4.18% | 3.52% | 9.17%
10 | Nc1ccc(C#Cc2cncnc2Nc2ccc(OCc3cccc(F)c3)c(Cl)c2)cc1 | 3.64% | 1.94% | 8.1% | -0.01% | -1.74% | 4.78% | 3.99% | 4.21% | 3.42% | -3.06% | -1.01% | 0.78% | 1.25% | 2.69% | 2.94% | 3.21% | 3.62%
11 | COC(=O)Nc1nc2cc(Oc3ccc(NC(=O)Nc4cccc(Br)c4)cc3)ccc2[nH]1 | 15.3% | 4.4% | 6.98% | 5.03% | 3.22% | 13% | 20.6% | 11.3% | 20.8% | -5.74% | 44.2% | 1.75% | 1.23% | 8.94% | 13.4% | 4.67% | 10.5%
12 | CCCN1CCCC(c2ccc(Nc3nc(Nc4cc(F)ccc4C(N)=O)c4cc[nH]c4n3)c(OC)c2)C1 (stereo not drawn) | 7.19% | 5.09% | 9.04% | 7.83% | 28.7% | 11.6% | 40.1% | 11.2% | 35.5% | 1.24% | -4.64% | 3.05% | 3.34% | 86.9% | 88.3% | 80.5% | 83.5%
13 | Cc1ccc2c(c1)/C(=N/Nc1ccc(S(N)(=O)=O)cc1)C(=O)N2 | 0.35% | -0.04% | 5.49% | 1.31% | 1.47% | 0.51% | 3.31% | 0.4% | 3.37% | 0.26% |  | 2.09% | -0.03% | 6.44% | 13.1% | 9.36% | 46.2%
14 | N#Cc1cccc(Nc2nccc(-c3cnn4ncccc34)n2)c1 | 47.8% | 5.64% | 37% | 3.19% | 13.3% | 19.5% | 65.2% | 18.8% | 65% | -0.47% | 0.47% | 4.11% | 15.1% | 4.57% | 19.8% | 7.72% | 40.4%
15 | COc1cc2ncnc(Nc3ccc(C)c(O)c3)c2cc1OC | 34.5% | 8.25% | 42% | 3.61% | 1.79% | 8.83% | 10% | 7.72% | 9.15% | 1.3% | -1.36% | 4.09% | 2.62% | 1.75% | 8.77% | 4.67% | 18.3%
16 | O=C1Nc2ccc(-c3cccnc3)cc2C1=Cc1cc(Br)c(O)c(Br)c1 | 9.95% | 2.64% | 5.79% |  | -8.3% | 8.77% | 18.3% | 8.84% | 18.1% | -2.68% | 21.8% | -1.88% | 4.22% | 23.2% | 22.3% | 47.2% | 61.3%
17 | COc1cccc(-n2ncc3c(N/N=C/c4ccc(S(C)(=O)=O)cc4)ncnc32)c1 | 22.4% | 31.9% | 57.4% | -3.44% | 1.31% | 7.5% | 16.4% | 8.25% | 20.2% | -3.03% | -5.96% | -3.29% | 1.12% | -1.93% | -1.56% | 2.72% | 6.75%
18 | CN1CCN(C(=O)c2ccc(NC(=O)Nc3ccc(N(C)c4ccnc(Nc5ccc(CS(C)(=O)=O)cc5)n4)cc3)cc2)CC1 | 21.9% | 2.29% | 16.2% | 2.02% | 5.2% | 2.69% | 14.5% | 3.84% | 11.8% | 2.58% | -0.88% | 0.32% | 0.52% | 13.7% | 21.2% | 15.2% | 50.9%
19 | Cc1ccc2c(-c3ccnc(Nc4cccc(C(F)(F)F)c4)n3)c(-c3ccccc3)nn2n1 | 17.5% | 53.8% | 91.8% | 0.09% | 2.06% | 6.35% | 14.1% | 4.17% | 8.85% | 4.15% | 3.34% | 2.03% | 2.78% | 1.87% | 7.47% | 2.59% | 4.94%
20 | O=S(=O)(CCOCc1ccc(-c2ccc3ncnc(Nc4ccc(OCc5cccc(F)c5)c(Cl)c4)c3c2)o1)c1ccccc1 | -0.33% | -1.93% | 2.61% | -5.44% | 0.81% | 2.33% | 3.21% | 2.43% | 3.05% | -0.94% | -1.29% | 0.22% | 0.93% | 4.19% | 9.06% | 6.55% | 10.3%
